Assay results from publication PMC13494018.

B1: design_376_bf9d4634-8475-4fdb-a175-1db49a23bdcd_2251_dldesign_0_cycle1_af2pred (protein)
chain: GAASAAEEAKGHAIAAEAYALSGKKKEEALEDAKKAGEYAKKATPEYQAAVKKLFEKKVERVKAKPESAETAEKMKALFEEVVA
B2: design_376_bf9d4634-8475-4fdb-a175-1db49a23bdcd_2406_dldesign_0_cycle1_af2pred (protein)
chain: HMEELEKLLKEAEKAAKEAAEAYKKDPAEGKKWASKARDLSIEAISLDPSAYEKAKEIAEKVAEVDPEAGKKIKAILERTYEALKRA
B3: design_596_3e5f537c-0703-45f0-993f-ff416531349a_46_dldesign_0_cycle1_af2pred (protein)
chain: KYKELLKKAKELYEKAIAAAGDPAKAAAELKKANAAFTDALAEARAESKENFKKVRKEYGELKAKYEAAKAAA
B4: design_376_bf9d4634-8475-4fdb-a175-1db49a23bdcd_2407_dldesign_0_cycle1_af2pred (protein)
chain: MEEEEKKKKEEAKKLAKELGNLLIEAFDADVEDEEKGEEKLKEAKKLAKELKKLDPELGKKAEKRIKRFEESMKIAKELKEK
B5: design_376_bf9d4634-8475-4fdb-a175-1db49a23bdcd_1954_dldesign_0_cycle1_af2pred (protein)
chain: MTAEEAIKKIEEAAEKASKELKEIGKKNPAVAAYAKAASERVKRRAKRAIKEIKEKGLTGVQAEGLAEAASYFAEDQAENAKKKAEEA
B6: design_376_bf9d4634-8475-4fdb-a175-1db49a23bdcd_2064_dldesign_0_cycle1_af2pred (protein)
chain: SEKEEIIKRAKEVAERARKVAAEAKEIGPAALPVLNKATEARALANAARDLAEAGGNLEVAKEVLKEAEELLKKAEEELKKLKKE
B7: design_376_bf9d4634-8475-4fdb-a175-1db49a23bdcd_1797_dldesign_0_cycle1_af2pred (protein)
chain: AADEAKAKAKAALDAAAAAAAKVDPKKAPEVKARAAKAKATLDKLYADFKDDPEIATEVANIFLKGAEALLKEIKAA
B8: design_376_bf9d4634-8475-4fdb-a175-1db49a23bdcd_1567_dldesign_0_cycle1_af2pred (protein)
chain: SAEEEIKKKAKELEKAGAAALFELADASKEEAPKYAAKIDKAIADLKALGKAATPELGKELFAKADKLQATRDRIMEDIES
B9: design_596_3e5f537c-0703-45f0-993f-ff416531349a_232_dldesign_0_cycle1_af2pred (protein)
chain: LKAEAAEKSAEARELIAEAETLAKNIKNLSKEEAKEALKVAEEALKKAKEAAKLMAKVGEEELGKKLLERAKKAYKETKEAVKKKLK
B10: design_376_bf9d4634-8475-4fdb-a175-1db49a23bdcd_2229_dldesign_0_cycle1_af2pred (protein)
chain: MAEKIKKAITEAREKYADARGYAYAAKKDPKFLPEAVKAADAAAAAWEALAKLDPANKAIYDANAAKAKAIGDAAKAAL
B11: design_376_bf9d4634-8475-4fdb-a175-1db49a23bdcd_746_dldesign_0_cycle1_af2pred (protein)
chain: MEKAEEMGERLIEAVKESPEKAREVAEEMVRRAKEGDVEEAAAIAQAVAEAYAVAVKENKEAAEIVREALREVQEIGRKKR
B12: design_376_bf9d4634-8475-4fdb-a175-1db49a23bdcd_2272_dldesign_0_cycle1_af2pred (protein)
chain: AEEYLKEAKKYLEEAKKVAEKNPKAKPAYERGKKKYEEYLKKAKETGDYEEYAKKAYIAADQALEHAEFIAK
B13: design_376_bf9d4634-8475-4fdb-a175-1db49a23bdcd_2270_dldesign_0_cycle1_af2pred (protein)
chain: SMAREKARKESEELRELVKKAREIAKEAKEKAKEKGPEAQKIAKEAAKEAAKAVWYFPDKEKSEKALQKAEELLKEI
B14: design_376_bf9d4634-8475-4fdb-a175-1db49a23bdcd_1609_dldesign_0_cycle1_af2pred (protein)
chain: AKEEARELAEKAYEAAKSTSEDLREDVEKDGIGPKAVKSISDNMIEWIEKVHEEVKVDEEAHKIAEEAIKYAKEEGEKNIELAKKR
B15: design_376_bf9d4634-8475-4fdb-a175-1db49a23bdcd_1182_dldesign_0_cycle1_af2pred (protein)
chain: EEEEKQKVKEEAAKNVEEAVEAAGELIAKHPELREKAYKLRKEAIRLSQEAGKAAEKDLEEGKKYLEESKEKVKEIKKLAEE
B16: design_376_bf9d4634-8475-4fdb-a175-1db49a23bdcd_737_dldesign_0_cycle1_af2pred (protein)
chain: MAREKQIKLYGESLLEIAIESAVAAIKKYEDAYKIIKELSEKRAKKAEEAGDKEMGEKIKKIGKEIAELAEKDKEKALEYAKKL
B17: design_376_bf9d4634-8475-4fdb-a175-1db49a23bdcd_2226_dldesign_0_cycle1_af2pred (protein)
chain: KYKEEAKKKTEEELEKAAKAVSKENAPKVEKVKKEALKALEEDFSKAAEIIRNFAKEEKENHDVVKKYAAKASEALYEARAAKEVEER
B18: design_376_bf9d4634-8475-4fdb-a175-1db49a23bdcd_2428_dldesign_0_cycle1_af2pred (protein)
chain: MEEAIKKLKEIAKKLKELSKEAEKLAKEYPKVKNEALKVSGYAETAADQAESALKNKEKAAEAAKWAEKRLEKVEKDLKEVKKKAK
B19: design_376_bf9d4634-8475-4fdb-a175-1db49a23bdcd_2333_dldesign_0_cycle1_af2pred (protein)
chain: SEIAEKLAEWAEKAKASTREEAKAILDELLADEETKEYAELALEIVKDIAGEDAPAEAIGLALRIASDAAEA
B20: design_376_bf9d4634-8475-4fdb-a175-1db49a23bdcd_800_dldesign_0_cycle1_af2pred (protein)
chain: AKAELEKLKKEAAKHRQEMYFYGKASAKLGPKYKAEYEEHYAKALEAAKKIKELDPEEGKKYEEIVLKTKKRLEKEL
B21: design_376_bf9d4634-8475-4fdb-a175-1db49a23bdcd_1020_dldesign_0_cycle1_af2pred (protein)
chain: MGKKIHDVVKKAAEEARKAAEKAGADGELVRKAAYTAGWYYIAGDEEEAKKIVELAKKAEPKFAKTVEELMKKALEAAKKALEE
B22: design_376_bf9d4634-8475-4fdb-a175-1db49a23bdcd_1125_dldesign_0_cycle1_af2pred (protein)
chain: VEEAAKKAKEKVKEVAEKATKEAPETADIAKALAENAEKKIDELAKKGAPKEALEKAAEKAIKTIKAVKKSALELK
B23: design_376_bf9d4634-8475-4fdb-a175-1db49a23bdcd_1727_dldesign_0_cycle1_af2pred (protein)
chain: STEEAIKKALEMAEKIAKATPETGAEATKIRDELLEYIAEFAEKGTVEGTKAVAEALREQAEKASPEAAKSLRAAARFAEALAKAKA
B24: design_376_bf9d4634-8475-4fdb-a175-1db49a23bdcd_2125_dldesign_0_cycle1_af2pred (protein)
chain: SPYQKKLEEEAEEIIARARKLAEEAREAAKKAGPKIKSLADEAISYAAIARSLARDGVKYGEKYLELAKEELAKAEELAKEAVKLAKE
B25: design_376_bf9d4634-8475-4fdb-a175-1db49a23bdcd_1019_dldesign_0_cycle1_af2pred (protein)
chain: ILKEFAKLVSEAIKKATKADGLNGADIVWKEAEKSFKEVKEALKKGEEEAKKALEKAKERLEKAVEEAKKRGEA
B26: design_376_bf9d4634-8475-4fdb-a175-1db49a23bdcd_1192_dldesign_0_cycle1_af2pred (protein)
chain: GTEKTKKISDHLRKAVSAAKKAVAIAKKAGIGEEMQKTFSELRDAVVDGDLEKAKEYAKKLLELGKKVPEAYEYAKEAAEEALKAVE
B27: design_376_bf9d4634-8475-4fdb-a175-1db49a23bdcd_1228_dldesign_0_cycle1_af2pred (protein)
chain: DAALKALATKLQEEGLAWADKAYEAMQIIDPKEAPKVASDILRDFARANKLYAEDPAKGAAALAAARAKVEAIVALAKKVS
B28: design_376_bf9d4634-8475-4fdb-a175-1db49a23bdcd_1330_dldesign_0_cycle1_af2pred (protein)
chain: AVEEKLKEYTKKAEEYIEKLEKLDPEKAKELRKELEEAKKLTPEEALKKVKEIAAKASEAYYQAKAEEDAKK
B29: design_376_bf9d4634-8475-4fdb-a175-1db49a23bdcd_1821_dldesign_0_cycle1_af2pred (protein)
chain: SNVKEANKKIDEATKLLVDARKAVYEKGKAAGPEVAAGAQKIIAGAVRGDVAPALADTPEVAALAKQMQAALDKAEKLENEAVKLLS
B30: design_376_bf9d4634-8475-4fdb-a175-1db49a23bdcd_2298_dldesign_0_cycle1_af2pred (protein)
chain: GLEEKAKKAVEKAKEYLKKAKAAMEKGDYKSALAYAEQAIHAATAAIKIAKEDPSLKELEEEAKKILEEAKKLLEEAEKKL
B31: design_596_3e5f537c-0703-45f0-993f-ff416531349a_73_dldesign_0_cycle1_af2pred (protein)
chain: AEKEKEAQKLLEEMVEYGEKKAKEAEKLNPKAGERIRRARERYEKYAKDPEKAKQYVEALKEYADHVVEAAKK
B32: design_376_bf9d4634-8475-4fdb-a175-1db49a23bdcd_1294_dldesign_0_cycle1_af2pred (protein)
chain: SVKENTKEAAKKLEEKYGAEFAKIGPEYAAKMAAAAKEAAKKPTSADAIILMRDAYDELKKEADAALAAA
B33: design_596_3e5f537c-0703-45f0-993f-ff416531349a_8_dldesign_0_cycle1_af2pred (protein)
chain: EEEEREKVIKKAKEVLDRNGKKALEYAKIVPEVAPEVEKTIKESRAEIEKAAGLSLEEAQKAAAAAVHKVQELRAEAYFLAEKKK
B34: design_376_bf9d4634-8475-4fdb-a175-1db49a23bdcd_888_dldesign_0_cycle1_af2pred (protein)
chain: GVVEKAKKISEAVRAEHKAKATTKLAKADPSQAAAAKAAAEEAKKAAEKAEEADKETAKAAKAAGKEAEAAAKA
B35: design_376_bf9d4634-8475-4fdb-a175-1db49a23bdcd_1553_dldesign_0_cycle1_af2pred (protein)
chain: HEEAEKAIEKAKEYFKELVKELEKLDPKAGAKMKELAEKGKKVLERMKEYSPEDVKETAESIMKGAEKEFEKLKKEAEA
B36: design_376_bf9d4634-8475-4fdb-a175-1db49a23bdcd_1417_dldesign_0_cycle1_af2pred (protein)
chain: MEEDEKKVEEVKKRGKEVAEKAKKSTPEEAEELRKEFTRYAAEVGGKASPEARNKIQEIRAEANGEIALAIIKKK
B37: design_376_bf9d4634-8475-4fdb-a175-1db49a23bdcd_2363_dldesign_0_cycle1_af2pred (protein)
chain: AEEEAKQKELIKEMARHIQEAREYRNAAEKLPEKKEEYVKKALEHVEKALEAAEELIKNPKYKEYGEKGKKRAEEVRKKIEEVK
B38: design_376_bf9d4634-8475-4fdb-a175-1db49a23bdcd_869_dldesign_0_cycle1_af2pred (protein)
chain: REAALAAGAARLEAALAASPAAPAAAAALRAALEAGADAADVILAVQDVLAEAGAAKEDLSAAAKAAAEAVRLYS

What follows are binders tested against VTCN1, Q7Z7D3.
Chain of VTCN1, Q7Z7D3 (Q7Z7D3 whole entry): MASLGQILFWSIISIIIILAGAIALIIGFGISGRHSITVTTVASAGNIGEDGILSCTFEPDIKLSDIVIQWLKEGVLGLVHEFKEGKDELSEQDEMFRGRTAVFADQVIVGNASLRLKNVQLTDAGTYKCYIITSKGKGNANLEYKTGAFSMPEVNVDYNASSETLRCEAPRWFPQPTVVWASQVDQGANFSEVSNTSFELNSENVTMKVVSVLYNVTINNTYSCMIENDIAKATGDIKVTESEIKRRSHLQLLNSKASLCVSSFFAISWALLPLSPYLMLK
B1 was tested, and the “binding in a display sort” value was “not found (inactive)”. In the case of B2, the “binding in a display sort” value is reported as “not found (inactive)”. For B3, the “binding in a display sort” value was “not found (inactive)”. In the case of B4, the “binding in a display sort” value is reported as “not found (inactive)”. With B5 the “binding in a display sort” value was “not found (inactive)”. With B6 the “binding in a display sort” value was “not found (inactive)”. With B7 the “binding in a display sort” value was “not found (inactive)”. In the case of B8, the “binding in a display sort” value is reported as “not found (inactive)”. With B9 the “binding in a display sort” value was “not found (inactive)”. In the case of B10, the “binding in a display sort” value is reported as “not found (inactive)”. B11 was tested, and the “binding in a display sort” value was “not found (inactive)”. In the case of B12, the “binding in a display sort” value is reported as “not found (inactive)”. For B13, the “binding in a display sort” value was “not found (inactive)”. With B14 the “binding in a display sort” value was “not found (inactive)”. With B15 the “binding in a display sort” value was “not found (inactive)”. With B16 the “binding in a display sort” value was “not found (inactive)”. For B17, the “binding in a display sort” value was “not found (inactive)”. With B18 the “binding in a display sort” value was “not found (inactive)”. B19 was tested, and the “binding in a display sort” value was “not found (inactive)”. For B20, the “binding in a display sort” value was “not found (inactive)”. With B21 the “binding in a display sort” value was “not found (inactive)”. For B22, the “binding in a display sort” value was “not found (inactive)”. B23 was tested, and the “binding in a display sort” value was “not found (inactive)”. With B24 the “binding in a display sort” value was “not found (inactive)”. For B25, the “binding in a display sort” value was “not found (inactive)”. B26 was tested, and the “binding in a display sort” value was “not found (inactive)”. In the case of B27, the “binding in a display sort” value is reported as “not found (inactive)”. For B28, the “binding in a display sort” value was “not found (inactive)”. With B29 the “binding in a display sort” value was “not found (inactive)”. For B30, the “binding in a display sort” value was “not found (inactive)”. In the case of B31, the “binding in a display sort” value is reported as “not found (inactive)”. B32 was tested, and the “binding in a display sort” value was “not found (inactive)”. B33 was tested, and the “binding in a display sort” value was “not found (inactive)”. For B34, the “binding in a display sort” value was “not found (inactive)”. With B35 the “binding in a display sort” value was “not found (inactive)”. For B36, the “binding in a display sort” value was “not found (inactive)”. B37 was tested, and the “binding in a display sort” value was “not found (inactive)”. With B38 the “binding in a display sort” value was “not found (inactive)”.
